About 83,000 compounds went through this panel and 20% of them were active in at least one assay; those are over-represented in the sample as a whole.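 The test compound was applied at a single concentration to cells in 96-well plates for 48 hours, and percent growth was recorded.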 Active and inactive are the calls of the source. The calls were made as follows: active = growth percent below 10; inactive = the rest.
Columns and labels:
Experiment in all cases: NCI-60 one-dose screen, 48 h (100 = growth as untreated, 0 = no growth, -100 = all killed)
Settings in all cases: 10 µM unless noted
DU-145 prostate = tested on: DU-145 prostate
K-562 leukemia = tested on: K-562 leukemia
MALME-3M melanoma = tested on: MALME-3M melanoma
MDA-MB-231 breast = tested on: MDA-MB-231 breast
SF-268 CNS = tested on: SF-268 CNS
SF-295 CNS = tested on: SF-295 CNS
SF-539 CNS = tested on: SF-539 CNS
UACC-257 melanoma = tested on: UACC-257 melanoma

Measured: growth

COc1cc(-c2nnc(SCc3ccc(O)c4ncccc34)n2-c2ccccc2)cc(OC)c1OC
inactive: DU-145 prostate 15.2% | MDA-MB-231 breast 24.7%
active: K-562 leukemia 4.83% | MALME-3M melanoma -4.75% | SF-268 CNS 8.87% | SF-295 CNS 0.13% | SF-539 CNS 0.686% | UACC-257 melanoma -18.1%

O=C1[C@H]2Cc3c([nH]c4ccccc34)[C@@H](c3c(Cl)cccc3Cl)N2C(=O)CN1C1CCN(CC2CCCCC2)CC1
active: K-562 leukemia 9.76%
inactive: DU-145 prostate 48.9% | MALME-3M melanoma 85.5% | MDA-MB-231 breast 75% | SF-268 CNS 84.4% | SF-295 CNS 105% | SF-539 CNS 95.4% | UACC-257 melanoma 110%

CS(=O)(=O)Nc1cc(-c2ccc3ncc(C#N)c(Nc4cccc(Cl)c4F)c3c2)cnc1Cl
active: MALME-3M melanoma -32.5% | MDA-MB-231 breast -8.64% | SF-268 CNS -10.1% | SF-295 CNS -10.9% | SF-539 CNS -24.4% | UACC-257 melanoma 2.63%
inactive: DU-145 prostate 11.9% | K-562 leukemia 21.8%

NC(N)=Nc1ccc(Oc2cccc(NC(N)=Nc3ccc(Cl)c(C(F)(F)F)c3)c2)cc1
inactive: DU-145 prostate 75.2% | K-562 leukemia 31.7% | MALME-3M melanoma 61.8% | MDA-MB-231 breast 61.3% | SF-268 CNS 21.9% | SF-295 CNS 58.3% | SF-539 CNS 49.3% | UACC-257 melanoma 57%

COc1cc2c(cc1OC)C(Sc1ccc(F)cc1)c1c(nc(N)c(C#N)c1N)O2 (stereo not drawn)
active: DU-145 prostate -93.3% | K-562 leukemia 8.27% | MALME-3M melanoma -75.1% | MDA-MB-231 breast -79% | SF-268 CNS -38.3% | SF-295 CNS -74.8% | SF-539 CNS -90.6% | UACC-257 melanoma -25%

CC(=O)c1cc(C(=O)c2ccc(Br)cc2)n2cc(C)cc(C)c12
inactive: DU-145 prostate 94.8% | K-562 leukemia 93.1% | MALME-3M melanoma 111% | MDA-MB-231 breast 90% | SF-268 CNS 89.7% | SF-295 CNS 96% | SF-539 CNS 88.4% | UACC-257 melanoma 105%

COc1ccccc1NCc1cccn1Cc1ccc(F)cc1
inactive: DU-145 prostate 90% | K-562 leukemia 111% | MALME-3M melanoma 101% | MDA-MB-231 breast 89.4% | SF-268 CNS 92.5% | SF-295 CNS 104% | SF-539 CNS 98.6% | UACC-257 melanoma 102%

N#Cc1cccc(NC(=O)c2cc(-c3ccc(F)cc3F)ccc2O)c1
inactive: DU-145 prostate 20.9% | K-562 leukemia 11.8% | SF-268 CNS 18.7% | SF-539 CNS 15.1%
active: MALME-3M melanoma -9.34% | MDA-MB-231 breast 6.64% | SF-295 CNS -16.9% | UACC-257 melanoma -6.12%

COc1ccc2c(c1)c(CC(=O)[Se]CCC#N)c(C)n2C(=O)c1ccc(Cl)cc1
inactive: K-562 leukemia 21.2%
active: DU-145 prostate 6.8% | MALME-3M melanoma -68.3% | MDA-MB-231 breast -13.8% | SF-268 CNS -30.7% | SF-295 CNS -82.9% | SF-539 CNS -63.9% | UACC-257 melanoma 6.66%

COc1ccc([C@H]2c3[nH]c4ccccc4c3C[C@H]3C(=O)N(C4CCN(Cc5c(Cl)cccc5Cl)CC4)CC(=O)N23)c(OC)c1
inactive: DU-145 prostate 110% | K-562 leukemia 92.7% | MALME-3M melanoma 90.6% | MDA-MB-231 breast 93% | SF-268 CNS 85.6% | SF-295 CNS 106% | SF-539 CNS 101% | UACC-257 melanoma 116%

CCn1c(SCC(=O)Nc2cccc(C(=O)/C=C/c3ccc(Br)cc3)c2)nc2ccccc2c1=O
inactive: DU-145 prostate 104% | K-562 leukemia 77.3% | MALME-3M melanoma 95.3% | MDA-MB-231 breast 85.5% | SF-268 CNS 100% | SF-295 CNS 98.5% | SF-539 CNS 91.4% | UACC-257 melanoma 96.3%

O=C(NNc1nc2cc(F)c(F)cc2n2c(CN3CC4CNCC4C3)ccc12)c1ncccn1 (stereo not drawn)
inactive: DU-145 prostate 24% | MALME-3M melanoma 10.3% | MDA-MB-231 breast 38.7% | SF-268 CNS 19.7%
active: K-562 leukemia 9.16% | SF-295 CNS -14.5% | SF-539 CNS 6.72% | UACC-257 melanoma 8.25%

Oc1cccc2ccc(-c3nnc(SCc4ccc(O)c5ncccc45)n3-c3ccccc3)nc12
active: MALME-3M melanoma -3.5% | SF-295 CNS 2.95% | SF-539 CNS 4.73% | UACC-257 melanoma -2.75%
inactive: DU-145 prostate 25.2% | K-562 leukemia 12.4% | MDA-MB-231 breast 29.7% | SF-268 CNS 22.8%

CCCCCc1ccc(S(=O)(=O)Nc2cc(-c3csc(NC(=O)CN4CCN(C)CC4)n3)ccc2OC)cc1
inactive: DU-145 prostate 22.1%
active: K-562 leukemia -27.9% | MALME-3M melanoma -84.6% | MDA-MB-231 breast -38.1% | SF-268 CNS -24.5% | SF-295 CNS -68.2% | SF-539 CNS -80.8% | UACC-257 melanoma -49.2%

CCCCCc1ccc(S(=O)(=O)Nc2cccc(-c3csc(NCCN4CCN(C)CC4)n3)c2)cc1
active: K-562 leukemia 0.356% | MALME-3M melanoma -36.7%
inactive: DU-145 prostate 74.3% | MDA-MB-231 breast 64.3% | SF-268 CNS 80.9% | SF-295 CNS 107% | SF-539 CNS 76.4% | UACC-257 melanoma 38.1%

O=C(NNc1nc2cc(F)c(F)cc2n2cccc12)c1cnccn1
inactive: DU-145 prostate 32.7% | K-562 leukemia 15.5% | MALME-3M melanoma 49.7% | MDA-MB-231 breast 44% | SF-268 CNS 32.5% | SF-295 CNS 11.1% | SF-539 CNS 19.9% | UACC-257 melanoma 17.5%

COc1cccc(O)c1/C=C(/C)c1ccc2c(OC)cccc2[o+]1
inactive: DU-145 prostate 111% | K-562 leukemia 95.6% | MALME-3M melanoma 96.8% | MDA-MB-231 breast 101% | SF-268 CNS 100% | SF-295 CNS 99.1% | SF-539 CNS 93.2% | UACC-257 melanoma 118%

Oc1cccc2ccc(-c3nnc(SCc4ccc(O)c5ncccc45)o3)nc12
active: MALME-3M melanoma -3.31% | SF-295 CNS 3.94% | UACC-257 melanoma 0.0475%
inactive: DU-145 prostate 22.1% | K-562 leukemia 14.6% | MDA-MB-231 breast 26.6% | SF-268 CNS 23.4% | SF-539 CNS 14.5%

CCn1c(SCC(=O)Nc2cccc(C(=O)/C=C/c3ccccc3Cl)c2)nc2ccccc2c1=O
inactive: DU-145 prostate 77.8% | K-562 leukemia 53% | MALME-3M melanoma 103% | MDA-MB-231 breast 87.1% | SF-268 CNS 88% | SF-295 CNS 91.4% | SF-539 CNS 90.4% | UACC-257 melanoma 110%

CCc1nn2c(C)cc(C)nc2c1Cc1ccc(/C=C/CN2CCN(CCOCCOCCN3CCN(C/C=C/c4ccc(Cc5c(CC)nn6c(C)cc(C)nc56)cc4)CC3)CC2)cc1
active: DU-145 prostate -31.6% | K-562 leukemia -51.2% | MALME-3M melanoma -92.4% | MDA-MB-231 breast -66.2% | SF-268 CNS -53.8% | SF-295 CNS -52.7% | SF-539 CNS -83.7% | UACC-257 melanoma -67.6%

C=CCn1c(SCC(=O)Nc2ccc(C(=O)/C=C/c3ccc(Br)cc3)cc2)nnc1-c1c[nH]c2ccccc12
inactive: DU-145 prostate 91.6% | K-562 leukemia 66.8% | MALME-3M melanoma 91% | MDA-MB-231 breast 86.2% | SF-268 CNS 70.7% | SF-295 CNS 90.2% | SF-539 CNS 88.2% | UACC-257 melanoma 107%

O=C(NCCn1ccnc1)c1ccc(-c2nc3ccc4[nH]ncc4c3c3c2CCCC3)cc1
inactive: DU-145 prostate 62.7% | K-562 leukemia 24.1% | MALME-3M melanoma 41.9% | MDA-MB-231 breast 66.1% | SF-268 CNS 48% | SF-295 CNS 77.1% | SF-539 CNS 50.9% | UACC-257 melanoma 92.9%

N/C(=N\C(N)=N\c1nc2ccccc2s1)c1ccc(C(F)(F)F)cc1
inactive: DU-145 prostate 80.1% | K-562 leukemia 76.6% | MALME-3M melanoma 101% | MDA-MB-231 breast 84.5% | SF-268 CNS 74.3% | SF-295 CNS 69% | SF-539 CNS 98.7% | UACC-257 melanoma 115%

CCOc1ccc(NC2=C(Cl)C(=O)c3nc(C)ccc3C2=O)cc1
inactive: SF-268 CNS 32.3% | SF-295 CNS 51%
active: DU-145 prostate -92.7% | K-562 leukemia -4.17% | MALME-3M melanoma -90.6% | MDA-MB-231 breast -71.7% | SF-539 CNS -58.8% | UACC-257 melanoma -89.2%

CN1CCN(Cc2ccc(NC(=O)c3cncc(C#Cc4cnc5ccc(OCC(C)(C)O)nn45)c3)cc2C(F)(F)F)CC1
active: DU-145 prostate -36.8% | K-562 leukemia 8.57% | MALME-3M melanoma -67.6% | MDA-MB-231 breast -11.1% | SF-268 CNS -50.4% | SF-295 CNS -2.58% | SF-539 CNS -83.1% | UACC-257 melanoma -16.8%

N#Cc1cnc2ccc(-c3cnc4[nH]ncc4c3)cc2c1N1CCc2cc(F)c(Cl)cc21
inactive: K-562 leukemia 16.6% | MDA-MB-231 breast 10.9% | UACC-257 melanoma 36%
active: DU-145 prostate 7.85% | MALME-3M melanoma 0.688% | SF-268 CNS 8.85% | SF-295 CNS -18.8% | SF-539 CNS -27.1%

COc1cc2c(cc1OC)C(Sc1ccc(C)cc1)c1c(nc(N)c(C#N)c1N)O2 (stereo not drawn)
active: DU-145 prostate -83% | K-562 leukemia 4.48% | MALME-3M melanoma -70.7% | MDA-MB-231 breast -41.4% | SF-268 CNS -54.5% | SF-295 CNS -84.1% | SF-539 CNS -86.3% | UACC-257 melanoma -35.2%

COc1c(N2CC3CCCNC3C2)c(F)cc2c(=O)c(C(=O)N/N=C/c3c[nH]c4ccccc34)cn(C3CC3)c12 (stereo not drawn)
active: K-562 leukemia 3.26%
inactive: DU-145 prostate 104% | MALME-3M melanoma 118% | MDA-MB-231 breast 95.3% | SF-268 CNS 91.9% | SF-295 CNS 110% | SF-539 CNS 88.2% | UACC-257 melanoma 121%

CC(C)C[C@@H]1N[C@@]2(C(=O)Nc3ccccc32)[C@@H](c2ccc(F)cc2)[C@@H]1C(=O)c1ccc(O)cc1
inactive: DU-145 prostate 102% | K-562 leukemia 89.7% | MALME-3M melanoma 84.3% | MDA-MB-231 breast 82.4% | SF-268 CNS 88.7% | SF-295 CNS 100% | SF-539 CNS 93.3% | UACC-257 melanoma 112%

CS(=O)(=O)Nc1cc(-c2ccc3ncc(C#N)c(NCc4ccccc4O)c3c2)cnc1Cl
active: MALME-3M melanoma -37.2% | MDA-MB-231 breast 6.73% | SF-268 CNS 6.44% | SF-295 CNS -14.4% | SF-539 CNS -14.5% | UACC-257 melanoma 6.3%
inactive: DU-145 prostate 19.2% | K-562 leukemia 22.3%

COc1c(N2CC3CCCNC3C2)c(F)cc2c(=O)c(C(=O)N/N=C/c3ccc(F)cc3)cn(C3CC3)c12 (stereo not drawn)
inactive: DU-145 prostate 102% | K-562 leukemia 18.9% | MALME-3M melanoma 86.3% | MDA-MB-231 breast 82.3% | SF-268 CNS 82.9% | SF-295 CNS 97.7% | SF-539 CNS 87.7% | UACC-257 melanoma 79.5%

— PubChem BioAssay (NCI)
